# Screening results (PubChem)
# Pf growth 96h: Primary qHTS for delayed death inhibitors of the malarial parasite plastid, 96 hour incubation; Potency, µM (series often up to 28.7 µM), inactives show at the top dose activity change, negative = inhibition, actives largely listed as inhibitors; AID 504834, 2011; actives 6.9% (n = 320,000); P. falciparum luciferase reporter growth, 96 h; further: potency means the concentration at half of the fitted maximal effect
#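 Infected RBCs, 2% Hct / 0.05% parasitemia final; luciferase-reporter P. falciparum; cpd 96 h, 37 C, 5% CO2; luciferase detection reagent; luminescence.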
# HCV inh: qHTS Assay for Inhibitors of Hepatitis C Virus (HCV); Huh7.5.1 HCVcc-Cre infection, luciferase reporter, 44 h; Potency, µM (doses to about 41.8 µM), without a hit: top-dose activity change, negative = inhibition, hits mostly inhibitors; actives 3.4% (n = 340,000); AID 651820, 2012; further: potency means the concentration at half of the fitted maximal effect
#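 After 44 h co-culture of compound, cells and HCVcc-Cre (~0.5 moi), substrate is added for 15 min at room temperature and luciferase measured over 15 sec. Cells were seeded at 1,000/well and pre-cultured 4 h.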
# MARV entry inh: qHTS for inhibitors of binding or entry into cells for Marburg Virus. Marburg virus pseudotyped entry inhibition, cell reporter. Potency, µM (top dose mostly 37.8 µM), without a hit: at the top dose activity change, negative = inhibition, hits mostly inhibitors. actives 1.8% (n = 300,000). AID 540276, 2011; calls by dose curve; tested in HEK293 cells; further: potency means the concentration at half of the fitted maximal effect
# Lassa entry inh: qHTS for Inhibitors of binding or entry into cells for Lassa Virus; Lassa virus pseudotype entry inhibition, cell reporter; actives 1.2% (n = 300,000); Potency, µM (top dose mostly 37.9 µM), without a hit: top-dose activity change, negative = inhibition, usual class: inhibitors; calls by dose curve; tested in HEK293 cells; further: potency means the concentration at half of the fitted maximal effect; nearly all actives have a fitted effect of over 50% in size
# HCMV antiviral: qHTS Assay for inhibitors of the human cytomegalovirus (HCMV); activity change, negative = inhibition, % at 57.5 µM; actives 4.5% (n = 410,000); HFF cells, HCMV-luciferase reporter, 72 h; hits give low values; in the data active means activity change below about -60%; inconclusive means no clear call, values can overlap the other calls; inactive means above about -39%
#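 Luciferase read-out from HCMV-luciferase-infected HFFs (MOI 1 PFU/cell) 72 h post infection at 37C; compounds added after 16 h cell attachment; activity normalized between buffer-only basal and Salinomycin (10uM) inhibitor controls.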
# Pf growth 48h: Primary qHTS for delayed death inhibitors of the malarial parasite plastid, 48 hour incubation; AID 504832, 2011; P. falciparum luciferase growth in erythrocytes, 48 h; actives 5.9% (n = 310,000); Potency, µM (titrated, usually from 28.7 µM), without a hit: at the highest dose activity change, negative = inhibition, hits mostly inhibitors; further: potency means the concentration at half of the fitted maximal effect
#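 Firefly luciferase activity from engineered P. falciparum reports growth; inhibitors lower the luminescent signal. Cultures contained 2% hematocrit erythrocytes at 0.1% final parasitemia.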
# The depositor's hits bear a star; ? = inconclusive; / = no result given; [ ] = remark or other dose. Only some compounds are listed: those with a hit (about 14% of all), similar ones and a draw of the others. Unless noted, the call rests on the fitted dose curve; in most records, active means well fitted inhibition curve with a large enough effect; inconclusive means small, poorly fitted or top-dose-only effect, or another doubt; inactive means no such curve, though single readings can be large or run the other way. On the % scale 0 is the no-effect control and ±100 the full control effect.
SMILES,Pf growth 96h,HCV inh,MARV entry inh,Lassa entry inh,HCMV antiviral,Pf growth 48h
COC(=O)C1=C(c2cccc(OCc3ccccc3)c2)C[C@@H]2CC[C@H]1N2C(=O)NCCCc1ccccc1,?,?,/,/,?,9.28µM*
C/C(=N/N=C1/NC(=O)CC(C(=O)Nc2ccccc2)S1)c1cccs1 (stereo not drawn),9.28µM*,4.7%,13.4%,0.9%,7.9,10.4µM*
Cc1cccc(N(C(=O)c2snc(C(N)=O)c2N)C(C(=O)NCC2CCCO2)c2ccc(N(C)C)cc2)c1 (stereo not drawn),40.3%,-9.5%,?,/,?,13.1µM*
Nc1cc2nsnc2cc1Br,-12.1%,?,?,-46.5%,-107.0*,-17.1%
Cc1cccc(N2CCN(c3ccc(C(=O)O)cc3NC(=O)c3cccc(Cl)c3)CC2C)c1 (stereo not drawn),/,/,/,?,6.6,/
CN(CC(=O)NC1CC1)S(=O)(=O)c1cc(Cl)ccc1Cl,5.22µM*,4.0%,-15.6%[46.1 µM],26.9%[46.1 µM],?,4.15µM*
[O-]/C(=C(\C(=S)Nc1cccc2ccccc12)[n+]1ccccc1)c1ccc2c(c1)OCCO2,5.86µM*,-11.7%,?,-3.8%,13.9,/
O=C(NCCc1ccccc1)c1nn(-c2ccc(F)cc2)nc1CO,/,/,10.2%[46.1 µM],-3.1%[46.1 µM],-16.7,/
Cn1c(CNc2nc3ccccc3n2CCN2CCCCC2)nc2ccccc21,2.62µM*,?,2.82µM*,-5.7%,51.0,11.7µM*
COC(=O)c1ccccc1NC(=O)c1noc2c1CCCC2,9.28µM*,?,16.5%,0.3%,95.8,29.9%
O=C(Nc1ncccc1O)c1ccc2c(c1)OCCO2,?,7.4%,?,?,1.1,?
O=C(c1cc(-c2ccc(Br)cc2)n[nH]1)N1CCN(S(=O)(=O)c2ccc(Br)cc2)CC1,/,/,/,3.5%[46.1 µM],?,/
O=C(c1ccccc1Cl)n1nc(-c2cccnc2)nc1NCc1ccc(F)cc1,/,/,3.7%[46.1 µM],0.2%[46.1 µM],0.6,/
Oc1ccc2c3c1O[C@H]1c4oc5ccccc5c4C[C@@]4(O)C(C2)N(CC2CC2)CCC314 (stereo partly drawn),/,/,10.3µM*,/,/,/
CCCCN1C(=O)C(CC(=O)NCCN2CCOCC2)CC(C(=O)N(C(C)C)C(C)C)=C1C (stereo not drawn),/,/,/,/,13.7,/
COc1cc(C(=O)N2CCCN(c3nc4cc(C)ccc4cc3C#N)CC2)cc(OC)c1OC,/,?,?,-30.4%,27.7,8.28µM*
CC(C)(C)c1ccc(C(=O)OCCN2CCCCC2)cc1,5.86µM*,-13.7%,/,/,?,26.7%
COc1ccccc1-c1cc(C(=O)N2CCN(S(=O)(=O)c3ccc(C)cc3)CC2)[nH]n1,14.7µM*,?,/,/,-28.1,0.465µM*
C[C@@H]1CN([C@H](C)CO)C(=O)CCCn2nncc2CO[C@@H]1CN(C)S(=O)(=O)c1ccccc1F,/,/,/,/,-23.4,/
CCOCCCNC(=S)Nc1ccc2nc(N3CCCC3)cc(C)c2c1,-4.9%,?,?,3.8%,-32.2,11.7µM*
Cc1cc(C)c(C#N)c(SCC(=O)N(CCC#N)c2ccc3c(c2)OCCO3)n1,?,?,-2.1%,?,-16.7,?
CC(C)NC(C)Cc1ccc(I)cc1 (stereo not drawn),?,?,16.4µM*,8.9%,-32.7,?
CCCCn1c(NC(=O)c2ccccc2Cl)c(C#N)c2nc3ccccc3nc21,-0.1%,-21.9%,20.6µM*,-8.4%,-60.5*,?
Cc1nnnn1/C(=C\c1ccccc1)C(=O)OCC(=O)NC(C)(C)C,-29.7%,-21.2%,6.31µM*,-18.7%,-13.7,?
CCC1CCCCN1CCCNC(=O)Cn1nc(-c2ccc(C)cc2)ccc1=O (stereo not drawn),8.9%,?,?,-5.4%,-70.9*,-7.3%
CCC(Sc1nc2nccnc2c(=O)n1Cc1ccc(F)cc1)C(=O)NC1CCCCC1 (stereo not drawn),/,/,/,-3.8%[46.1 µM],-3.1,/
COc1ccc2c(c1)CCCC1(CCCO2)CCCO1 (stereo not drawn),/,/,/,/,8.0,/
COc1cccc(C(C(=O)NC2CCCC2)N2CCN(c3cc(C)nc4ccccc34)CC2)c1OC (stereo not drawn),/,/,/,/,-36.4,/
